Measurements from PubChem BioAssay AID488890 (Southern Research Specialized Biocontainment Screening …, 2010).
Screen size: about 320,000 compounds; about 1,300 (0.41%) were called active. About 3% were inconclusive and are not listed. No rule for the calls is given here. Only a sample is shown. Results with a measured potency or affinity are listed apart.

Experiment: growth inhibition of non-replicating M. tuberculosis (AID 488890);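 also: plate controls were DMSO cells for no effect and high antibiotic wells for full effect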
Details: Mycobacterium tuberculosis non-replicating, at 25 µM, stronger effect = higher value

SMILES | inhibition [%]
CCCc1cc(=O)oc2c(C)c(OCC(=O)N3CCC[C@@H]3C(=O)O)ccc12 | -11.2
CCOC(=O)/C(=N\Nc1cc(Cl)ccc1Cl)N1CCN(CC)CC1 | 46
COc1ccc(CN2C(=O)C(O)(CC(=O)c3ccc4c(c3)OCO4)c3ccccc32)cc1OC (stereo not drawn) | 12.6
Cc1[nH]c2ccccc2c1C(=O)NS(=O)(=O)Nc1ccc(F)cc1 | -2.71
COc1ccccc1Oc1ccc(NC(=O)Cc2ccccc2)cc1 | 19.6
O=c1ccc(=O)n(-c2ccccc2)[nH]1 | 20
O=c1[nH][nH]c(=O)n1-c1ccccc1 | -3.31
CCOC(=O)c1cn(Cc2ccccc2)nn1 | 74.6
CCOC(=O)c1cn(Cc2ccc(C)cc2)nn1 | 75.3
CCc1nnc(NC(=O)CSc2nncc(=O)n2N)s1 | -12.3
Cn1cnnc1SCCNS(=O)(=O)c1ccccc1 | 2.23
CCOC(=O)c1c(C)[nH]c(C(=O)OCC(=O)NCc2ccc(C)cc2)c1C | -10.5
C/C(CC(=O)Nc1ccc(N(C)C)cc1)=N\NC(=O)c1ccc(Cl)cc1 | 8
C/C(CC(=O)Nc1ccc(N(C)C)cc1)=N\NC(=O)c1ccc(F)cc1 | 8.75
Cc1cc(C)c(S(=O)(=O)NCC(=O)NCc2ccco2)c(C)c1 | 0.05
COC1C(C)=C(C)C(=O)N1Cc1ccccc1 (stereo not drawn) | -5.86
C/C(=N\O)c1cc(Cl)cc(Cl)c1O | 19
C/C(=N\O)c1ccc(Cl)cc1Cl | 1.76
CCCCC(=O)N=c1sc2cc(S(C)(=O)=O)ccc2n1C | -0.02
O=C(Nc1nnc(-c2ccc(F)cc2)o1)c1cccc([N+](=O)[O-])c1 | -8.79

SMILES | inhibition [%]
O=C(Nc1nnc(-c2ccccc2)o1)c1cc(Cl)sc1Cl | 9.95
CS(=O)(=O)c1ccccc1-c1nnc(NC(=O)c2ccc3ncsc3c2)o1 | 10.1
COc1cccc(C(=O)Nc2cccc(-c3nnc(-c4ccccc4)o3)c2)c1 | -7.83
COC(=O)c1ccc(C(=O)Nc2nnc(-c3cccnc3)o2)cc1 | 7.58
CS(=O)(=O)c1cccc(-c2nnc(NC(=O)c3ccc4ncsc4c3)o2)c1 | -2.94
O=C(Nc1ccc(F)cc1)c1cc(Cl)sc1Cl | 70.7
O=C(Nc1nnc(-c2cccnc2)o1)c1ccccc1Cl | 35.5
O=C1CC(N2CCC(c3nc4ccccc4[nH]3)CC2)C(=O)N1c1cccc(F)c1 (stereo not drawn) | 20.2
CCOC(=O)Cn1c(=NC(=O)CSC(C)=O)sc2cc(F)ccc21 | 30.8
Cc1nc(OCc2c(C)noc2C)c2ccccc2n1 | -6.1
Brc1ccc(-c2ccccc2)cc1 | 27.1
Cc1ccc(OCC(=O)Nc2ccccc2C(=O)N2CCCC2)cc1 | 1.03
Cc1nnsc1C(=O)Nc1ccc(Cl)cc1 | -9.77
Cc1nnsc1S(=O)c1ccc(Cl)cc1 (stereo not drawn) | -4.16
Cc1cccc(-c2nc3cc([N+](=O)[O-])ccc3o2)c1 | 4.61
COc1ccc(-c2[nH]nc3oc(=O)cc(C)c23)cc1 | 7.5
Cc1nc2ncccn2c1-c1csc(Nc2cccc(C(=O)O)c2)n1 | -13.4
CC1CCC(NS(=O)(=O)c2cccc3nsnc23)CC1 (stereo not drawn) | 0.44
CCC(C(=O)O)n1nnc(-c2ccc(-c3ccc(OC)cc3)cc2)n1 (stereo not drawn) | 28
CCCCOc1ccc(-c2nnn(CC(=O)Nc3ncc(CC(=O)OCC)s3)n2)cc1 | 78.8

SMILES | inhibition [%]
COc1cccc(C(=O)/C=C2\NCCc3cc(OC)c(OC)cc32)c1 | 21.5
CCN1CCN(C(=O)N(c2ccccc2)c2ccccc2)CC1 | -28.4
NC(=O)CC(NC(=O)Cc1cccc2ccccc12)c1ccc(NCCN2CCCCC2)c([N+](=O)[O-])c1 (stereo not drawn) | 3.25
OC1CCCN(CC(O)COC(c2ccc(F)cc2)c2ccc(F)cc2)C1 (stereo not drawn) | -5
OC(COC(c1ccc(F)cc1)c1ccc(F)cc1)CN1CCCC1 (stereo not drawn) | 1.01
CCOC(=O)C1(CCOc2ccccc2)CCN(Cc2ccc(O)c(Cl)c2)CC1 | 63.3
CN1CCN(NC(=O)c2ccc(Cl)c(S(=O)(=O)Nc3ccc(Cl)cc3)c2)CC1 | -0.68
CCCN(CC(=O)Nc1ccccc1C)C(=O)c1ccc(C(=O)c2ccccc2)cc1 | 18.4
COc1ccc(C(=O)N2CCNC(=O)C2CC(=O)Nc2cc(Cl)ccc2OC)cc1 (stereo not drawn) | 0.76
O=C(Cc1ccc(-n2cccc2)cc1)NC1CCCCCC1 | 19.9
CCOC(=O)COc1ccccc1/C=N/O | 15
CCOC(=O)Cn1cc(/C=C/[N+](=O)[O-])c2ccccc21 | 72.6
CCC(=O)Nc1cccc(NC(=O)c2ccc(Br)cc2)c1 | 1.37
COC(=O)c1cn(NC(=O)c2cccnc2)c(=O)c2ccccc12 | -6.97
COC(=O)c1cn(NC(=O)c2ccncc2)c(=O)c2ccccc12 | 14.3
CCCCCCCCCCC(=O)NNC(=O)c1c(O)c2ccccc2n(CC)c1=O | -9.98
COc1cc(C(=O)NCc2ccc(F)cc2)cc(Cl)c1OC | -11.2
CCCCn1c(N)c(N(CCOC)C(=O)CCNC(=O)c2ccc(Cl)cc2)c(=O)[nH]c1=O | -12.2
